Bioassay records from PubChem.
ATXN2 expr inh – ATXN2 expression inhibition; Potency, µM (titrated, usually from 57 µM), most hits filed as inhibitors; HEK-293 ATXN2-luciferase reporter, luminescence, 24 h; actives 0.72% (n = 360,000); also: nearly all actives have a fitted effect of over 55% in size
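ATXN2-luciferase reporter cells (luciferase flanked by upstream and downstream ATXN2 gene portions) were treated 24 h at 37 °C with compounds at up to 57 uM. SteadyGlo luminescence gave expression; GF-AFC fluorescence gave viability.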
HT1080 IDH1KD tx – kills HT-1080 cells with IDH1 knockdown; Potency, µM (series often up to 46.1 µM), actives largely listed as cytotoxic; HT-1080 IDH1 knockdown viability, ATP luminescence, 48 h; actives 2% (n = 360,000)
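IDH1KD HT-1080 cells, 750/well, RPMI + 5% FBS; compound pinned after 2 h settling; 48 h, 37 °C; CellTiter-Glo luminescence; % activity normalised to DMSO and no-cell wells; curves fitted, classed by r2 and efficacy.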
KB-V1 cytotox – KB-V1 MDR subline cytotoxicity | Potency, µM (top dose mostly 46.1 µM), hits mostly cytotoxic | KB-V1 MDR cells viability, CellTiter-Glo, 72 h | AID 1347076 | actives 3.4% (n = 400,000); also: nearly all actives have a fitted effect of over 60% in size
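Cells of the MDR subline KB-V1 are plated, dosed with compound at multiple concentrations, and incubated 72 h at 37 degrees C; CellTiter-Glo is then added and luminescence read after 10 min.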
KB-3-1 cytotox – KB-3-1 parental cell cytotoxicity | KB-3-1 viability, CellTiter-Glo ATP luminescence, 72 h | Potency, µM (doses to about 46.1 µM), usual class: cytotoxic | actives 1.4% (n = 400,000); also: nearly all actives have a fitted effect of over 60% in size
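Parental KB-3-1 viability, qHTS format: 72 h compound exposure, 37 °C; CellTiter-Glo; media-only wells and DMSO plates as controls; concentration-effect fits on corrected data.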
HT1080NT lethal – kills 2HG-producing HT-1080-NT fibrosarcoma cells | AID 686970 | Potency, µM (top dose mostly 46.1 µM), actives largely listed as cytotoxic | HT-1080-NT fibrosarcoma viability, CellTiter-Glo ATP luminescence, 48 h | actives 1.6% (n = 360,000);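 also: NT is the 2HG producing partner of a matched IDH1 knockdown line; nearly all actives have a fitted effect of over 55% in size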
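Read-out is CellTiter-Glo luminescence after 10 minutes at room temperature, following 48 hours' compound treatment of HT-1080-NT cells (750 cells/well, RPMI, 5% FBS, 37 degrees C).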
S2 tox – viability counter-screen for ATXN expression inhibitors; Potency, µM (titrated, usually from 56.7 µM), most hits filed as cytotoxic; AID 651635; S2 cells (HEK-293 line with an ATXN2-luciferase reporter) viability, CellTiter-Fluor protease fluorescence, 24 h; actives 0.49% (n = 400,000); also: nearly all actives have a fitted effect of over 40% in size
Of the large screens only hits and unclear results are named; the others gave an inactive call. An excerpt weighted towards active compounds, which were near 6.2% of everything screened. Calls follow the shape of the dose curve; as a rule, active = well fitted curve in the direction sought with a large enough effect; inconclusive = small, poorly fitted or top-dose-only effect, or another doubt; inactive = no such curve, though single readings can be large; an effect the other way counts as inactive or inconclusive.

C=CC(=O)Nc1ccc(CN2C(=O)N(c3c(Cl)c(OC)cc(OC)c3Cl)Cc3cnc(NCCCCN(CC)CC)nc32)cc1	ATXN2 expr inh inconclusive, HT1080 IDH1KD tx 15µM, KB-3-1 cytotox 12µM, HT1080NT lethal 23µM, S2 tox 11µM
Cc1cc(=O)n2[nH]c(C)c(-c3ccccc3)c2n1	KB-V1 cytotox inconclusive
CCc1ccc2[nH]c(=O)c(CN(CCN(CC)CC)C(=O)Nc3ccccc3OC)cc2c1	HT1080 IDH1KD tx inconclusive, KB-3-1 cytotox inconclusive, HT1080NT lethal 16.4µM, S2 tox inconclusive
CCCC1=Nc2cc(C(=O)NCCN3CCOCC3)ccc2Sc2ccccc21	KB-V1 cytotox inconclusive, HT1080NT lethal inconclusive
O=C(CN1c2cccc3cccc(c23)S1(=O)=O)NC1CCCCC1	KB-V1 cytotox 20.6µM
Cc1cccn2c(=O)c3cc(C(=O)NCc4ccccc4)c(=N)n(CCOCCO)c3nc12	none (no result: HT1080 IDH1KD tx, HT1080NT lethal, S2 tox)
COc1ccc(C2c3c(n(C)c4ccccc34)C(=O)N2CC(=O)Nc2c(C)cc(C)cc2C)cc1 (stereo not given)	none (no result: ATXN2 expr inh, HT1080 IDH1KD tx, HT1080NT lethal, S2 tox)
CCOc1cc(C)c(-c2onc(C(F)(F)F)c2-c2csc(C)n2)c(O)c1	ATXN2 expr inh inconclusive, HT1080 IDH1KD tx inconclusive, KB-V1 cytotox 13µM, KB-3-1 cytotox inconclusive, HT1080NT lethal inconclusive, S2 tox inconclusive
CC(C)(C)OC(=O)N1CCC(c2c(C(=O)NCC3CCN(C4CCCC4)C3)cnn2-c2ccc(F)cc2)CC1 (stereo not given)	KB-V1 cytotox inconclusive
O=C(CN1C(=O)CCOc2ccccc21)Nc1cccc(S(=O)(=O)N2CCOCC2)c1	KB-V1 cytotox inconclusive
COCc1ccc(C(=O)N2CCOc3c(cc(-c4cc(C)c5cccc(OC)c5n4)cc3OC)C2)o1	none (no result: ATXN2 expr inh, HT1080 IDH1KD tx, KB-V1 cytotox, KB-3-1 cytotox, HT1080NT lethal)
Cc1cc(C)cc(C(=O)NCCc2sc(-c3ccc(F)cc3)nc2C)c1	KB-V1 cytotox inconclusive (no result: HT1080 IDH1KD tx, HT1080NT lethal)
Oc1cccc2ccc(Nc3ccccn3)nc12	HT1080 IDH1KD tx 5.8µM, KB-V1 cytotox inconclusive, KB-3-1 cytotox 5.8µM, HT1080NT lethal 5.8µM (no result: S2 tox)
Cc1c(C(=O)N(C)C2CCOC2)sc2ncnc(NCc3ccc4c(c3)OCO4)c12 (stereo not given)	none (no result: ATXN2 expr inh, HT1080 IDH1KD tx, KB-V1 cytotox, KB-3-1 cytotox, HT1080NT lethal)
COc1ccccc1CNc1ncnc2c1cnn2-c1ccc(C)cc1	S2 tox inconclusive (no result: HT1080 IDH1KD tx, HT1080NT lethal)
CS(=O)(=O)c1ccc(C(=O)Nc2ccc(Cl)c(-c3ccccn3)c2)c(Cl)c1	none (no result: HT1080 IDH1KD tx, KB-V1 cytotox, KB-3-1 cytotox, HT1080NT lethal, S2 tox)
Cc1ccc2c(=O)c(C(=O)c3cccc(Cl)c3)cn(CC(=O)Nc3ccc4c(c3)OCCO4)c2n1	S2 tox inconclusive (no result: HT1080 IDH1KD tx, HT1080NT lethal)
CCCNC(=O)CSc1ccc(S(=O)(=O)N(C)C2CCCCC2)cn1	none (no result: ATXN2 expr inh)
CCN(Cc1ccccc1)S(=O)(=O)c1ccc(C(=O)Nc2nnc(C3CC3)o2)cc1	ATXN2 expr inh 20µM, KB-3-1 cytotox inconclusive
CCOc1cc(C(=O)NCc2ccncc2)cc(OCC)c1OCC	KB-V1 cytotox 7.3µM
Cc1c(C(N)=O)c(N)c(C(=O)c2ccccc2)n1-c1ccccc1	KB-V1 cytotox 20.6µM
Cc1ccnc(NS(=O)(=O)c2ccc(NC(=O)c3ccc([N+](=O)[O-])s3)cc2)n1	ATXN2 expr inh inconclusive, HT1080 IDH1KD tx inconclusive, KB-3-1 cytotox 15µM, HT1080NT lethal inconclusive
CC1=Nc2cc(C(=O)NCCN3CCOCC3)ccc2Sc2c(C)ccc(C)c21	HT1080 IDH1KD tx inconclusive, KB-V1 cytotox 18µM, KB-3-1 cytotox 15µM, HT1080NT lethal inconclusive (no result: ATXN2 expr inh)
COc1ccc(C)cc1-n1nnc(S(=O)(=O)c2ccc(C)cc2)c1C	none (no result: HT1080 IDH1KD tx, HT1080NT lethal)
COCc1ccc(O)c2ncccc12	ATXN2 expr inh inconclusive, HT1080 IDH1KD tx 5.8µM, KB-V1 cytotox 12µM, KB-3-1 cytotox 15µM, HT1080NT lethal 4.6µM, S2 tox inconclusive
CCN(C(=O)CSc1nc(-c2ccccc2)no1)c1cccc(C)c1	ATXN2 expr inh inconclusive, KB-3-1 cytotox 6.5µM, S2 tox inconclusive (no result: HT1080 IDH1KD tx, HT1080NT lethal)
COc1cc(OC)c(OC)cc1/C=C/c1cc[n+](C)c2ccccc12	KB-3-1 cytotox 14.6µM (no result: ATXN2 expr inh, HT1080 IDH1KD tx, HT1080NT lethal, S2 tox)
CCc1sc(NC(C)=O)nc1-c1ccccc1	none (no result: ATXN2 expr inh)
COc1ccc(S(=O)(=O)N2CCN(c3nc(-c4cccs4)nc4ccccc34)CC2)cc1	KB-V1 cytotox inconclusive (no result: ATXN2 expr inh, S2 tox)
CCOC(=O)COc1ccc(/C=C(\C#N)c2nc3ccc(C)cc3[nH]2)cc1OC	KB-V1 cytotox inconclusive, KB-3-1 cytotox 18.4µM (no result: HT1080 IDH1KD tx, HT1080NT lethal)
Cc1c(-c2nsc(NC(=O)c3ccccc3)n2)nnn1-c1ccc(C(F)(F)F)c(Cl)c1	ATXN2 expr inh inconclusive (no result: HT1080 IDH1KD tx, HT1080NT lethal)
COc1ccc(C[C@H]2CN3C(=NC[C@@H]3C(C)C)N2CCNC(=O)CCC2CCCCC2)cc1	S2 tox inconclusive
